Assays:
[1] = target: T1, Aspartate--tRNA(Asp/Asn) ligase (Mycobacterium tuberculosis (strain ATCC 25618 / H37Rv)) (UniProt P9WFW3); assay: Assay for Asp RNA synthetase-1 from Mycobacterium tuberculosis; type: functional; set-up: scale not given: direction of the effect not stated beside the values; conditions: 30 µM; further: in the data most compounds retested in dose-response had high values
T1 sequence (whole entry): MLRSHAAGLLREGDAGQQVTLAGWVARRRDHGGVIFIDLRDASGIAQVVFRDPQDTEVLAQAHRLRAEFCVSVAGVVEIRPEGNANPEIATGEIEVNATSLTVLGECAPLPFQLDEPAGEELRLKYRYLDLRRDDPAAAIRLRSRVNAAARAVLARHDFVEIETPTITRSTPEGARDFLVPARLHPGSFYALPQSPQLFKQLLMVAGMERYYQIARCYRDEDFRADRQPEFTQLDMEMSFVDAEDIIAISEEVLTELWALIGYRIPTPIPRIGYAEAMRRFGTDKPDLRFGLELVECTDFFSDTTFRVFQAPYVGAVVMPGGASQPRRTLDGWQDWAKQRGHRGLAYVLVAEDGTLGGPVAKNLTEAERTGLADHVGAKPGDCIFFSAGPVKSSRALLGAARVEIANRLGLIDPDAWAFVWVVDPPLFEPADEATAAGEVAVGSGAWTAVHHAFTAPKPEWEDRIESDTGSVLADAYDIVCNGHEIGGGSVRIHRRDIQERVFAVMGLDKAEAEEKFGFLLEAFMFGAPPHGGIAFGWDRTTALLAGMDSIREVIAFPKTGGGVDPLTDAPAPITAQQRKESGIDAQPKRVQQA

[2] = target: Shiga toxin 2 (Escherichia coli O157:H7) (UniProt P09385+P09386); assay: E. coli 0.157:H7 Shiga Toxin SOP - stx2 screening assay; type: functional; set-up: scale not given: direction of the effect not stated beside the values; conditions: 30 µM

SMILES	Percent Effect [1] [%]	Percent Effect [2] [%]
Cc1nn(C)c(N2CCOCC2)c1CNC1CCN(C(C)(C)C)CC1	-0.171	1.07
Cc1ncsc1C(=O)N1CCCC(c2noc(C(C)C)n2)C1 (configuration not stated)	-6.6	-6.13
Cc1noc(CN2CCN(CC(C)O)CC2)n1 (configuration not stated)	-2.18	-6.53
Clc1snnc1CN1CCCC(Cn2cncn2)C1 (configuration not stated)	-2.43	-33
CC[C@@H]1N(Cc2ccsc2)CCC[C@]12CCC(=O)N2C	-1.82	5.09
Cc1noc(CCCC(=O)NC(C)c2ccccn2)n1 (configuration not stated)	-1.28	16
Cc1n[nH]c(C)c1NC(=O)CN1CCCC(CNC(=O)C(C)(C)C)C1 (configuration not stated)	-4.35	19.6
O=C(c1ccc[nH]1)N1C[C@H](OCc2cccnc2)[C@H]2COC[C@H]21	2.69	-6.45
Cc1csc2ncc(-c3ccnc(N4CCCC[C@@H]4CO)n3)c(=O)n12	-2.34	-17.1
Cc1ccccc1CS(=O)(=O)CC(=O)NCc1ccccc1F	7.37	10.5
c1ccc(OCCCN2CCN(c3ccc4nncn4n3)CC2)cc1	-0.637	-81.9
O=C(c1ccc(F)cc1)N1C[C@@H]2OCCN(c3ncccn3)[C@@H]2C1	-0.874	-4.11
COc1cccc(C(=O)N2CCCC(c3cc(C)[nH]n3)C2)c1OC (configuration not stated)	-1.08	27
COCCNC(=O)NCc1ccc(OC(C)C)c(F)c1	-1.07	29.6
COc1ccc(OC)c(NC(=O)N2CCCC2c2ccco2)c1 (configuration not stated)	-4.36	0.199
CC1=Nc2c(c(=O)[nH]n2C(C)C)C(c2cccs2)S1 (configuration not stated)	7.78	5.29
CCc1nc(CN(C)C2CCN(CCn3cc(C#N)cn3)C2)no1 (configuration not stated)	9.06	9.46
O=C(Cc1csc(-c2ccc(Cl)cc2)n1)NC(C(=O)O)c1ccccc1 (configuration not stated)	1.86	-21.9
COc1c(CNCCNC(=O)Cc2ccc(F)cc2)c(C)nn1C	1.84	30.8
CN(C)CC1CN(Cc2ccsc2)Cc2nccn2C1 (configuration not stated)	4.71	-1.56
Cc1ccccc1-c1noc(CN2CCn3c(nnc3C3CC3)C2)n1	-0.7	-48.8
CC(=O)N1CCC2(CC1)COCCN2CCN(C)C	0.524	1.75
COc1ccc(CCN2CCN(C(=O)c3scnc3C)CC2)cc1	0.928	0.201

SMILES	Percent Effect [1] [%]	Percent Effect [2] [%]
CO[C@@H]1CC[C@@H](N(C)C(=O)COc2ccc(F)cc2)[C@H]1O	3.81	28.3
CCCN1CCN(C(=O)C(C)n2cc(Br)cn2)CC1 (configuration not stated)	5.74	-31.6
CN(C)C(=O)NCc1cc2n(n1)CCN(C[C@H]1[C@@H]3CNC[C@@H]31)C2	-4.99	-21.2
COc1ncccc1NC(=O)C1CC(=O)N(Cc2ccccn2)C1 (configuration not stated)	1.2	-0.103
O=C(Nc1ccc(F)cc1)N1C[C@H]2C[C@H](C(=O)N3CCOCC3)[C@@H](C1)O2	0.452	-11.7
CCOCC1CN(S(C)(=O)=O)Cc2cnn(CC3CCOCC3)c21 (configuration not stated)	5.17	-7.39
Fc1cccc(-n2ccc(CN3CCCCC3Cn3cncn3)n2)c1 (configuration not stated)	-3.17	17.2
C[S+]([O-])c1nncn1CC(=O)c1cccc(Cl)c1 (configuration not stated)	-0.917	-33.8
Cc1ccc(CNCc2ccc(-n3nc(C)cc3C)nc2)cc1	1.23	22.8
Cc1cncc(C2CCCN(C(=O)c3cccn3C)C2)n1 (configuration not stated)	1.84	-12.2
Cc1ccc(CC(=O)N2CC[C@@H]3CN(CCN(C)C)CCO[C@@H]3C2)cc1	6.89	-3.9
Cc1ccc(-c2nc(CCNC(=O)CCN3CCOC3=O)co2)cc1	-1.93	-45.5
N#CC1(C(=O)NCCCNc2ccc(C(F)(F)F)cn2)CCCC1	2.12	21.2
CCC(=O)N1CCCC1c1nccnc1Nc1nc(C)cc(C)n1 (configuration not stated)	4.25	-28.8
COc1ccccc1N1CCC(CNCc2cccc(O)c2)C1 (configuration not stated)	2.22	-10.3
Cc1nn(C)c(C)c1C1CCCN1Cc1nc(C2CC2)no1 (configuration not stated)	-10.2	-15.8
Cc1[nH]c2ccccc2c1-c1ccnc(NC[C@H](O)CO)n1	0.691	-30.4
CNC(=O)c1ccc(CN2CCC(N(C)Cc3noc(C)n3)C2)cc1 (configuration not stated)	-0.577	7.96
CC(=O)N1CCCN(C(=O)c2oc(Br)cc2C)CC1	-0.167	-13.6
Cn1cnc2c1CCN(Cc1cccc(OCC(N)=O)c1)C2	-4.08	-24.5
Cc1nn(C)c(N2CCOCC2)c1CNCc1ccnc(N(C)C)c1	-1.27	25.6
Cc1ncoc1C(=O)N1C[C@H]2CCC[C@@]2(COCC2CCOCC2)C1	-1.27	3.67
c1coc(CN2CCCC3(COCCN(Cc4c[nH]nn4)C3)C2)c1 (configuration not stated)	2.45	4.89
